{
  "source": "PubChem BioAssay AID371",
  "about": "(SRMLSC, 2006)",
  "note": "Where “and” joins values, the source holds several entries; their conditions need not be identical. Identical values can stand only once. The whole screen tested about 3,300 compounds, of which about 280 (8.5%) were called active. The list comes from a sample in which actives are over-represented; it also holds similar structures and randomly drawn compounds. Values without a mark were called inactive.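 How the source made its calls: active means mean growth inhibition over the two runs of 50% or more; inactive means mean growth inhibition under 50%.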",
  "data": [
    {"experiment": "A549 NSCLC cell proliferation inhibitors – ATP luminescence, human non-small cell lung line, primary screen (AID 371);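 further: compound exposure lasted 72 h before the ATP read; 0% = untreated cell signal and 100% = no luminescence left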", "details": "at 10 µM, stronger effect = higher value", "values": [
      {"smiles": "CCSc1nnc(NC(=O)C(C(F)(F)F)C(F)(F)F)s1", "growth inhibition": "7.68%"},
      {"smiles": "N#Cc1nc(COc2ccc(Br)cc2)oc1NCCN1CCOCC1", "growth inhibition": "13.4%"},
      {"smiles": "C=C(C)CN1CCN(c2c(CCC#N)c(C)c(C#N)c3nc4ccccc4n23)CC1", "growth inhibition": "25.9%"},
      {"smiles": "COCCOC(=O)C1=C(C)NC(C)=C(C(=O)OC(C)C)C1c1cccc([N+](=O)[O-])c1", "note": "(centres undefined)", "growth inhibition": "34.4%"},
      {"smiles": "Cc1cccc(-n2ncc3c(NCc4ccco4)ncnc32)c1", "growth inhibition": "63% (active)"},
      {"smiles": "CCCCOc1cc(C(=O)NCCN(CC)CC)c2ccccc2n1", "growth inhibition": "81.4% (active) and 70.4% (active)"},
      {"smiles": "COc1cccc(N2CCN(C(=O)c3ccc(=O)oc3)CC2C)c1", "note": "(centres undefined)", "growth inhibition": "-1.33%"},
      {"smiles": "CN1C(=O)c2c(sc3c2CCCC3)NC1c1ccccc1O", "note": "(centres undefined)", "growth inhibition": "27.8%"},
      {"smiles": "CCOc1ccc(C2C(C#N)=C(N)Oc3cc(C)n(CCN4CCOCC4)c(=O)c32)cc1OCC", "note": "(centres undefined)", "growth inhibition": "1.16%"},
      {"smiles": "CCCSc1nnc2n(Cc3ccccc3)c(=O)c3c4c(sc3n12)CCC4", "growth inhibition": "13.6%"},
      {"smiles": "CN(C)CC(O)COc1cccc(OCC(O)CN(C)C)c1", "note": "(centres undefined)", "growth inhibition": "2.88%"},
      {"smiles": "C=CCSc1nnc2n(-c3ccccc3OC)c(=O)c3c4c(sc3n12)CCC4", "growth inhibition": "19.2%"},
      {"smiles": "Cc1cccc2c1NC(C)CC2C", "note": "(centres undefined)", "growth inhibition": "0.83%"},
      {"smiles": "O=C(OCCN1CCOCC1)c1ccc2c(c1)OCCO2", "growth inhibition": "-1.1%"},
      {"smiles": "Fc1cnc(N2CCOCC2)nc1NCc1ccccc1", "growth inhibition": "-1.26%"},
      {"smiles": "Cc1nc2ccccn2c(=O)c1CCN1CCC(C(=O)c2ccc(F)cc2)CC1", "growth inhibition": "6.06%"},
      {"smiles": "CC(=O)NCC(=O)OCN1C(=O)c2ccccc2C1=O", "growth inhibition": "-2.75%"},
      {"smiles": "O=C(CSc1nc2ccccc2c(=O)n1CC1CCCCC1)N1CCOCC1", "growth inhibition": "19.6%"},
      {"smiles": "CN(C)CC(O)COc1ccc(-c2ccc(C#N)cc2)cc1", "note": "(centres undefined)", "growth inhibition": "64.2% (active)"},
      {"smiles": "O=C(Nc1ncccc1Cl)c1cccc(F)c1", "growth inhibition": "7.47%"},
      {"smiles": "Cc1cccc(N2CN=c3s/c(=C\\c4ccncc4)c(=O)n3C2)c1", "growth inhibition": "5.71%"},
      {"smiles": "CCn1cc(C(=O)NCc2ccccn2)c(=O)c2cc(F)c(N3CCN(C)CC3)cc21", "growth inhibition": "-0.7%"},
      {"smiles": "COC(=O)CN(c1nc(C)cc(OC)n1)S(=O)(=O)c1ccccc1", "growth inhibition": "12.9%"},
      {"smiles": "N#CCSc1nc2c(c(=O)n1Cc1ccco1)C1(CCCC1)Cc1ccccc1-2", "growth inhibition": "30.2%"}
    ]}
  ]
}
